# In PubChem BioAssay (NCI):
# About 83,000 compounds went through this panel and 20% of them were active in at least one assay; those are over-represented in the sample as a whole.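 Cell lines were cultured in 96-well plates, exposed to a single compound concentration, and assessed for percent growth 48 hours later.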 Values without a mark were called inactive. Activity calls are given as the source filed them. Rule for the calls: active = growth percent below 10; inactive = the rest.
# Tests used:
# Assay in all cases: NCI-60 one-dose screen, 48 h (100 = growth as untreated, 0 = no growth, -100 = all killed)
# Details in all cases: 10 µM unless noted
# SK-MEL-2 melanoma = test system: SK-MEL-2 melanoma
# EKVX NSCLC = test system: EKVX NSCLC
# SN12C renal = test system: SN12C renal
# UO-31 renal = test system: UO-31 renal
# TK-10 renal = test system: TK-10 renal
# ACHN renal = test system: ACHN renal
# CAKI-1 renal = test system: CAKI-1 renal
# A498 renal = test system: A498 renal
# CCRF-CEM leukemia = test system: CCRF-CEM leukemia
# MOLT-4 leukemia = test system: MOLT-4 leukemia
SMILES,growth (SK-MEL-2 melanoma),growth (EKVX NSCLC),growth (SN12C renal),growth (UO-31 renal),growth (TK-10 renal),growth (ACHN renal),growth (CAKI-1 renal),growth (A498 renal),growth (CCRF-CEM leukemia),growth (MOLT-4 leukemia)
COc1ccc(C(=O)COc2cccc(/C=C3\CSc4ccc(Cl)cc4C3=O)c2)cc1,46.9%,77.9%,90.2%,13.1%,118%,90.3%,69.6%,94.4%,-21.3% (active),7.34% (active)
COc1cccc(C2=NN(C(C)=O)C(c3cc(OC)c(OC)c(OC)c3)C2)c1 (centres undefined),26.9%,47.4%,42.7%,-29.9% (active),78.4%,56.1%,216%,71.3%,-7.81% (active),9.77% (active)
Cc1c2oc3c(C)ccc(C(=O)OC(C)C4NC(=O)C(C(C)C)N(C)C(=O)CN(C)C(=O)C5CCCN5C(=O)C(C(C)C)NC4=O)c3nc-2c(C(=O)OC(C)C2NC(=O)C(C(C)C)N(C)C(=O)CN(C)C(=O)C3CCCN3C(=O)C(C(C)C)NC2=O)c(N)c1=O (centres undefined),-64.8% (active),5.92% (active),7.77% (active),-8.49% (active),-7.83% (active),1.27% (active),3.24% (active),-75.4% (active),18.4%,–
O=C(COc1ccc(/C=C2\Oc3ccc4ccccc4c3C2=O)cc1)c1ccc([N+](=O)[O-])cc1,48.6%,100%,89.7%,2.26% (active),117%,107%,101%,103%,-17.2% (active),20.4%
O=C(NCCNC(=O)Oc1cccc2ccccc12)Oc1cccc2ccccc12,88.7%,92.9%,105%,45.4%,92.3%,85.3%,95%,89.2%,65.2%,80.6%
O=[N+]([O-])c1cc([N+](=O)[O-])c(N2CCCC2)cc1NN=C(c1ccc(O)cc1)c1ccc(O)cc1,-47.6% (active),90.5%,128%,-78.1% (active),131%,46.9%,91.9%,122%,55.3%,57.3%
O=C(N/N=C/c1cccc([N+](=O)[O-])c1)c1ccc(Br)o1,103%,103%,142%,-25.2% (active),129%,156%,98.3%,129%,78.2%,132%
NS(=O)(=O)c1ccc(-n2ncc3c(NC4CCCCC4)ncnc32)cc1,103%,102%,97.5%,0.88% (active),107%,92.3%,39.6%,106%,82.3%,72.6%
COc1ccc2cc(-c3nc4ccccc4[nH]3)c(=O)oc2c1,22.1%,77.3%,92.3%,94.2%,119%,86.2%,82.2%,95.6%,95.3%,97.7%
Nc1ccc2c(c1Br)Cc1ccccc1-2,94.2%,68%,86.6%,54.4%,123%,95.8%,98.6%,86.8%,53.2%,68.4%
CO[C@H]1/C=C/O[C@@]2(C)Oc3c(C)c(O)c4c(O)c(c(/C=N/N5C(C)CN(Cc6ccc(C#N)cc6)CC5C)c(O)c4c3C2=O)NC(=O)/C(C)=C\C=C\[C@H](C)[C@H](O)[C@@H](C)[C@@H](O)[C@@H](C)[C@H](OC(C)=O)[C@@H]1C (some centres undefined),61.2%,17.1%,39.4%,24.6%,19.7%,26.3%,39.1%,20.5%,12.1%,-2.17% (active)
O=c1[nH]c(SCc2ccccc2)nc2nc(Nc3ccc(NC(=S)Nc4ccccc4)cc3)nc(-c3ccc(O)cc3O)c12,87.8%,95.9%,88%,107%,133%,89.5%,101%,108%,94.5%,93%
Cc1ccc(OCC(=O)Nc2ccc(Oc3ccccc3)cc2)c([N+](=O)[O-])n1,30.9%,89.5%,68.5%,-38.4% (active),92.2%,101%,84.3%,107%,88%,81.8%
Cc1ccc2c(c1)C(=O)/C(=C\Nc1ccc(C(N)=O)cc1)C(O)O2 (centres undefined),77.4%,97.8%,136%,79.3%,120%,104%,82.3%,115%,78.3%,80.6%
